Paper PMC4336329 (PLoS ONE, 2015)
In all, about 310,000 compounds went through this assay and about 2,200 (0.71%) showed an effect of 50% or more. Effects have a minus sign here. The sample as a whole holds a higher share of strong results than the screen did.

Target: human ether-à-go-go-related gene (hERG) potassium channel (human, UniProt Q12809)
Assay: primary screen, population patch clamp on CHO cells stably expressing hERG; higher = less effect of the substance

Sequence of human ether-à-go-go-related gene (hERG) potassium channel (Q12809 whole entry, looked up): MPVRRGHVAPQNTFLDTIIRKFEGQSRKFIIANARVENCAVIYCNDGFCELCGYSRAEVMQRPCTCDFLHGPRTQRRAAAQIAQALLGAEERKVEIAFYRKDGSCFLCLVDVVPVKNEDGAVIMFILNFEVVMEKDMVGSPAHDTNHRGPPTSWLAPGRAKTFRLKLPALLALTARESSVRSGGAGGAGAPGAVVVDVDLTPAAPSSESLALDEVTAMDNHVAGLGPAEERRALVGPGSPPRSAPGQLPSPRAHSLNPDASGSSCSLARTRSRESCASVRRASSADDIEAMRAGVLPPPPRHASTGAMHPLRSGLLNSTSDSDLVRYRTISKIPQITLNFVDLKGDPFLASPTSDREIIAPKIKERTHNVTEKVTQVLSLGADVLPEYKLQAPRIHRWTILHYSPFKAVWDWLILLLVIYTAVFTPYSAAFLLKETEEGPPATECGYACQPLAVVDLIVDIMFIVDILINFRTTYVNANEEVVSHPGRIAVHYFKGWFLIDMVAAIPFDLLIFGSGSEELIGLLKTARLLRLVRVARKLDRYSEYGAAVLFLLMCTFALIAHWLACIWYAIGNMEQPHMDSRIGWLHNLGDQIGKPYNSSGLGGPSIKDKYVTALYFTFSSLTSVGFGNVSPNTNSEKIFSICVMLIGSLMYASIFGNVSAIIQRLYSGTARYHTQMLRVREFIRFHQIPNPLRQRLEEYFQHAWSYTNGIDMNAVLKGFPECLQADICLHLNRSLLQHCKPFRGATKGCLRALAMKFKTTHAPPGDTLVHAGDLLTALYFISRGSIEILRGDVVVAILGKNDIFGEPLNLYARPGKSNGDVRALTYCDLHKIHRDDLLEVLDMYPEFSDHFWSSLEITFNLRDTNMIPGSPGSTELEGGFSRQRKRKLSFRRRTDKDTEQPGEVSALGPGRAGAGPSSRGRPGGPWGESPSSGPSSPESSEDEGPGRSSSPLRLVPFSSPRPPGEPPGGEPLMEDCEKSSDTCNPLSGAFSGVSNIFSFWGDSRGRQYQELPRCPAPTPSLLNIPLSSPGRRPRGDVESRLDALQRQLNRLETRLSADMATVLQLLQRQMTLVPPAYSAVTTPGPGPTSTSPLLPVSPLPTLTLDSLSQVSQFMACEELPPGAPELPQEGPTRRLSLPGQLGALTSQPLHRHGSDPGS

SMILES	hERG current change (%, negative = inhibition) at 1uM
NC(=O)CSc1nnc(CNc2ccc(F)cc2)n1CC1CCCO1 (stereo not shown)	-1.77%
COc1cc(C(=S)N2CCC(Cc3ccccc3)CC2)ccc1OCC(N)=O	3.73%
COc1ccc(C(=O)C2CCCN(Cc3cn[nH]c3-c3ccccc3)C2)cc1OC (stereo not shown)	-75.4%
COc1ccc(-c2coc3c(CN4CCOCC4)c(O)ccc3c2=O)cc1	0.432%
CCC(C)(C)c1ccc(OCCCC[n+]2ccc(C)cc2)c(C(C)(C)CC)c1.[Br-]	-34.5%
O=C(O)C(=O)O.c1ccc(COc2ccc(OCCCCN3CCCC3)cc2)cc1	-28.2%
CC(C)CN(C(=O)CN1CCN(S(=O)(=O)c2ccccc2)CC1)c1c(N)n(CC(C)C)c(=O)[nH]c1=O	-2.18%
O=C(CCN1CCOCC1)Nc1ccc(Br)cc1C(=O)c1ccccc1	-0.737%
O=c1c2cc(NC(=S)NCCN3CCCCCC3)ccc2nc2n1CCCCC2	7.57%
Cc1ccc(-c2c[n+]3c(n2-c2ccccc2)CCC3)cc1.[Br-]	1.57%
CC(C)CN1CCC(=O)N([C@H](COc2ccccc2)c2ccccc2)CC1	-64.3%
CCOC(=O)C1(CCOc2ccccc2)CCN(Cc2ccccc2OC)CC1	-37.2%
Cc1nonc1C1CCCN1C(=O)c1cc(COc2ccc(F)cc2Cl)on1 (stereo not shown)	8.74%
Cc1cc(C)c2cc(C(=O)N3CCC(N4CCCCC4)CC3)[nH]c2c1	-58.8%
CCN(CC)CCN(C(=O)c1ccc2c(c1)OCCO2)c1nc2cc3c(cc2s1)OCO3.Cl	-18.3%
Cc1cc(Cl)ccc1OCC(=O)NNC(=O)CCOc1ccccc1	-0.757%
O=c1c2c3c(sc2n(CCN2CCOCC2)c(=O)n1Cc1ccco1)CCCCC3	-9.12%
CC1CC(C)CN(c2nc3c(c(=O)n(C)c(=O)n3C)n2C)C1 (stereo not shown)	11.1%
O=C(NC1CCCCCC1)c1ccc(CS(=O)Cc2cccc(Cl)c2)o1 (stereo not shown)	5.33%
Cc1ccc(CN2C3CCCC2CC(NC(=S)NCc2ccccc2)C3)cc1 (stereo not shown)	-54.4%
c1ccc(Cc2noc(CN3CCCN(C4Cc5ccccc5C4)CC3)n2)cc1	-66%
Cc1cccn2c(=O)c3cc(C#N)c(=NC(=O)c4cccs4)n(CCCOC(C)C)c3nc12	-26.1%
COc1ccc2nc(C)cc(N3CCOCC3)c2c1	7.31%

SMILES	hERG current change (%, negative = inhibition) at 1uM
OC1CCCN(CC(O)COc2ccc(-c3ccccc3)cc2)C1 (stereo not shown)	-0.151%
CC1(C)OC(=O)C(=CNc2ccccc2)C(=O)O1	2.21%
CN1C(=O)C(=Cc2ccccc2OS(=O)(=O)c2ccccc2)C(=O)N(C)C1=O	9.02%
CCOC(=O)N/N=C/c1cccnc1	5%
CCN1/C(=C/c2ccc3cccc(C)c3[n+]2CC)Sc2ccccc21.[I-]	-76.4%
COc1ccc(CCNC(=O)CSc2n[nH]c(N)n2)cc1OC	18.1%
Cc1ccc(C(=O)N/C(=C\c2cccs2)C(=O)N2CCN(C)CC2)cc1C	-77.2%
COc1ccc(C(=O)N/C(=C\c2ccccc2)C(=O)N2CCOCC2)cc1	9.79%
O=C(Nc1ccccc1N1CCCCC1)c1cccc([N+](=O)[O-])c1	9.68%
CCCCn1nnc(NC(=O)c2ccc(-c3ccccc3)cc2)n1	13.7%
O=C(c1cc2ccccc2[nH]1)N(Cc1cccnc1)CC1CCCN(C2CCCCC2)C1 (stereo not shown)	-49.6%
CCOc1ccc(N/C(N)=N/c2nc(C)cc(C)n2)cc1	4.81%
COc1ccc(/C=N/NC(=O)c2cccnc2)cc1CN1CCc2cc(OC)c(OC)cc2C1C (stereo not shown)	1.82%
CN1CCc2c(sc3c2c(NCc2ccco2)nc2nnnn23)C1	-72.8%
Cc1c(CCOC(=O)CC23CC4CC(CC(C4)C2)C3)sc[n+]1CC(=O)c1ccc(Br)cc1.[Br-]	-63.5%
CC(=O)c1c(C)nn(CCC(=O)O)c1C	12.2%
C/C=C(\C)C(=O)NCCN1C2=NC[C@H](C(C)C)N2C[C@H]1Cc1ccc(O)cc1	29.8%
Cc1cc(-c2ccc(C)c(S(=O)(=O)Nc3cc(C)on3)c2)on1	1.77%
CC(C)Cn1c(N)c(C(=O)NCCN2CCOCC2)c2nc3ccccc3nc21	-71.5%
O=C(NCCc1ccccc1)C1CC(=O)N(c2ccc3c(c2)OCCO3)C1 (stereo not shown)	7.34%
C=CCc1cccc2cc(C(=O)Nc3ccc(F)cc3)c(=O)oc12	6.28%
CCn1ccnc1CNC(=O)CC1C(=O)NCCN1Cc1ccc(F)cc1Cl (stereo not shown)	13.5%
Cc1ccc(-c2cc(C(=O)Nc3cccnc3)c3ccccc3n2)s1	12.1%
